From PubChem BioAssay (NCATS)
Results filed as inconclusive are left out. Calls of active or inactive are those of the source. Calls follow the shape of the dose curve; as a rule, active = well fitted cell-killing curve with a large enough effect; inconclusive = small, poorly fitted or top-dose-only effect, or effect the other way; inactive = no such curve, though single readings can be large or run the other way.

assay: Quantitative High-Throughput drug screen in 47 multiple myeloma cell lines against the NCATS MIPE library collection: AMO1_DSMZ cell viability assay (AID 1918927; also: nearly all actives have a fitted effect of over 30% in size); conditions: AMO1 myeloma cells viability, CellTiter-Glo ATP luminescence, 48 h; series mostly up to 45.8 µM; viability, % of DMSO: at the top concentration
Text: PI: Beverly A. Mock Ph.D.
Laboratory of Cancer Biology and Genetics,
Center for Cancer Research, National Cancer Institute,
National Institute of Health, Bethesda, Maryland
Drug resistance and disease progression are common in multiple myeloma (MM) patients, underscoring the need for new therapeutic combinations. […] We hypothesized that effective combinations would reduce MYC expression and enhance p16 activity. […] These preclinical data identify potentially useful drug combinations for evaluation in drug-resistant MM and reveal potential mechanisms of combined drug sensitivity.
Described herein is the primary MIPE qHTS used to cherrypick compounds. Validated compounds were then further tested for potential synergistic activiy.
[1] Peat TJ, Gaikwad SM, Dubois W, Gyabaah-Kessie N, Zhang S, Gorjifard S, Phyo Z, Andres M, Hughitt VK, Simpson RM, Miller MA, Girvin AT, Taylor A, Williams D, D'Antonio N, Zhang Y, Rajagopalan A, Flietner E, Wilson K, Zhang X, Shinn P, Klumpp-Thomas C, McKnight C, Itkin Z, Chen L, Kazandijian D, Zhang J, Michalowski AM, Simmons JK, Keats J, Thomas CJ, Mock BA. Drug combinations identified by high-throughput screening promote cell cycle transition and upregulate Smad pathways in myeloma. Cancer Lett. 2023 Aug 1;568:216284. doi: 10.1016/j.canlet.2023.216284. Epub 2023 Jun 24. PMID: 37356470; PMCID: PMC10408729.
SEQUENCE No. (e.g., 1, 2, 3, etc.); […] (e.g., Cells, Incubation, Reagent, etc.); VALUE and DESCRIPTION.
1; Cells; 5 uL; white, solid bottom 1536-well Greiner assay plate.
2; Compounds; 23 nL; Kalypsis pin tool (Wako USA) equipped with a 1536-well pin head to transfer to the assay plates.
3; Incubation; 48 hours; 37C incubation.
4; Reagent;5uL; CellTiter Glo (Promega).
5; Detector; 425V; Luminescence; Viewlux PerkinElmer.
NOTES (numbers refer to Sequence numbers above)
1. The cell-based screening methods employed in this study were like those previously published. Briefly, the corresponding myeloma cell lines were screened in 1,536-well plates with 500 cells, 5-uL per well for inhibition of cell viability (assessed by measuring ATP levels with CellTiterGlo).
2. NCATS MIPE 4.0 library of approved and investigational drugs were added using the Kalypsis pin tool. Wells treated with DMSO only for 100% viability and media only wells for 0% viability were used as controls.
3. The assay plates were covered and incubated for 48 hours in a 37C, 5% CO2 incubator with controlled humidity.
4. After 48 hours, CellTilter-GloTM luminescent substrate mix (Promega) reagent was added to the assay plate and plates we incubated for 5 min at room temperature.
5. Signal was measured as median relative luminescence units on a ViewLux (PerkinElmer) multiplate reader.
[1] Heske CM, Davis MI, Baumgart JT, Wilson K, Gormally MV, Chen L, Zhang X, Ceribelli M, Duveau DY, Guha R, Ferrer M, Arnaldez FI, Ji J, Tran HL, Zhang Y, Mendoza A, Helman LJ, Thomas CJ. Matrix Screen Identifies Synergistic Combination of PARP Inhibitors and Nicotinamide Phosphoribosyltransferase (NAMPT) Inhibitors in Ewing Sarcoma. Clin Cancer Res. 2017 Dec 1;23(23):7301-7311. doi: 10.1158/1078-0432.CCR-17-1121. Epub 2017 Sep 12. PMID: 28899971; PMCID: PMC6636827.
Potency is read from the fitted curve at half-maximal effect.

| Structure (SMILES) | Potency | viability, % of DMSO |
| --- | --- | --- |
| CCOC(=O)Nc1ccc(NCc2ccc(F)cc2)nc1N | 18.7 µM (active) |  |
| CC(CCc1ccc(O)cc1)NCCc1ccc(O)c(O)c1 (stereo not given) | 18.7 µM (active) |  |
| CC(C)NCC(O)c1ccc(O)c(O)c1 (stereo not given) | 5.26 µM (active) |  |
| O=C(c1ccc(F)cc1)C1CCN(CCn2c(=O)[nH]c3ccccc3c2=O)CC1 |  | 105% (inactive) |
| CCCCc1oc2ccccc2c1C(=O)c1cc(I)c(OCCN(CC)CC)c(I)c1 | 8.33 µM (active) |  |
| CN1C2CCC1CC(OC(=O)C(CO)c1ccccc1)C2 (stereo not given) |  | 102% (inactive) |
| CNCCCC12CCC(c3ccccc31)c1ccccc12 | 23.5 µM (active) |  |
| CC[N+](CC)(CC)CCOc1cccc(OCC[N+](CC)(CC)CC)c1OCC[N+](CC)(CC)CC |  | 107% (inactive) |
| CN(CCOc1ccc(NS(C)(=O)=O)cc1)CCc1ccc(NS(C)(=O)=O)cc1 |  | 88.8% (inactive) |
| OCCN1CCN(CCCN2c3ccccc3Sc3ccc(C(F)(F)F)cc32)CC1 | 18.7 µM (active) |  |
| CC[C@@]1(O)C(=O)OCc2c1cc1n(c2=O)Cc2cc3c(CN(C)C)c(O)ccc3nc2-1 | 0.264 µM (active) |  |
| CC(C(=O)O)c1cccc(C(=O)c2ccccc2)c1 (stereo not given) |  | 116% (inactive) |
| CN(Cc1cnc2nc(N)nc(N)c2n1)c1ccc(C(=O)N[C@@H](CCC(=O)O)C(=O)O)cc1 | 0.0166 µM (active) |  |
| Nc1ccn([C@H]2CC[C@@H](CO)O2)c(=O)n1 |  | 93.2% (inactive) |
| NCCCCCC(=O)O |  | 108% (inactive) |
| Cc1cnc(C(=O)NCCc2ccc(S(=O)(=O)NC(=O)NC3CCCCC3)cc2)cn1 |  | 94.1% (inactive) |
| CC(C)C(=O)Nc1ccc([N+](=O)[O-])c(C(F)(F)F)c1 | 4.69 µM (active) |  |
| O=C(c1ccc(OCCN2CCCCC2)cc1)c1c(-c2ccc(O)cc2)sc2cc(O)ccc12 | 20.9 µM (active) |  |
| COc1nc(C)nc(Cl)c1NC1=NCCN1 |  | 115% (inactive) |
| NC(CO)C(=O)NNCc1ccc(O)c(O)c1O (stereo not given) |  | 94.9% (inactive) |

| Structure (SMILES) | Potency | viability, % of DMSO |
| --- | --- | --- |
| CN1CCC(=C2c3ccccc3CC(=O)c3sccc32)CC1 | 16.6 µM (active) |  |
| NC(=O)NO | 4.69 µM (active) |  |
| CC(C)(Oc1ccc(C2CC2(Cl)Cl)cc1)C(=O)O (stereo not given) |  | 111% [at 92.2 µM] (inactive) |
| CC(COc1ccccc1)N(CCCl)Cc1ccccc1 (stereo not given) |  | 127% (inactive) |
| CN(C)c1nc(N(C)C)nc(N(C)C)n1 |  | 95.7% (inactive) |
| CS(=O)(=O)Nc1ccc([N+](=O)[O-])cc1Oc1ccccc1 |  | 118% (inactive) |
| COc1ccc2[nH]cc(CCNC(C)=O)c2c1 | 0.235 µM (active) |  |
| CC(=O)OCC(CCn1cnc2cnc(N)nc21)COC(C)=O |  | 110% (inactive) |
| CCN1CCCC1CNC(=O)c1cc(S(=O)(=O)CC)c(N)cc1OC (stereo not given) | 0.0743 µM (active) |  |
| CCc1cccc2c3c([nH]c12)C(CC)(CC(=O)O)OCC3 (stereo not given) |  | 117% (inactive) |
| Cc1ccccc1N1C(=O)c2cc(S(N)(=O)=O)c(Cl)cc2NC1C (stereo not given) |  | 112% (inactive) |
| Cc1ccc(-c2cc(C(F)(F)F)nn2-c2ccc(S(N)(=O)=O)cc2)cc1 |  | 113% (inactive) |
| NCCc1cnc[nH]1 |  | 123% (inactive) |
| CS(=O)(=O)CCNCc1ccc(-c2ccc3ncnc(Nc4ccc(OCc5cccc(F)c5)c(Cl)c4)c3c2)o1 | 2.35 µM (active) |  |
| CN1CCN(CCCN2c3ccccc3Sc3ccc(Cl)cc32)CC1 | 16.6 µM (active) |  |
| NCCS(=O)(=O)O |  | 135% (inactive) |
| CN(C)C(=N)N=C(N)N |  | 146% (inactive) |
| Cn1ccc2cc3c(cc21)CCN3C(=O)Nc1cccnc1 | 23.5 µM (active) |  |
| Cc1cc(C(C)(C)C)c(O)c(C)c1CC1=NCCN1 |  | 108% (inactive) |
| Cn1c(=O)c2c(ncn2C)n(C)c1=O |  | 106% (inactive) |
